Calb biofilm kill – clotrimazole potentiators killing Candida biofilms, primary screen, with clotrimazole, Alamar Blue | C. albicans biofilm + clotrimazole | inhibition, % at 6 µM | hit rate 0.14% among 85,000 | AID 834, 2007;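 active = inhibition above 20%; inactive = inhibition below 20%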;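 note: preformed 24 hr biofilms exposed to compound for 48 hr; 0% = biofilm without compound and 100% = blank killed by clotrimazole plus chlorhexidine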
Smad3 inh – Smad3/FoxH1 peptide binding inhibitors, primary screen, biochemical, TR-FRET. AID 630, 2007. inhibition, % at 25 µM. TR-FRET Smad3/Dy647-FoxH1 peptide binding, europium anti-His. Mothers against decapentaplegic homolog 3 (Homo sapiens), P84022. hit rate 0.29% among 88,000;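 active = compounds that reduce the energy-transfer binding signal between the protein and its labelled peptide by more than half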;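 note: 0% = Smad3 plus labelled peptide maximal FRET and 100% = peptide-only background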
Target sequence (P84022 whole entry, looked up): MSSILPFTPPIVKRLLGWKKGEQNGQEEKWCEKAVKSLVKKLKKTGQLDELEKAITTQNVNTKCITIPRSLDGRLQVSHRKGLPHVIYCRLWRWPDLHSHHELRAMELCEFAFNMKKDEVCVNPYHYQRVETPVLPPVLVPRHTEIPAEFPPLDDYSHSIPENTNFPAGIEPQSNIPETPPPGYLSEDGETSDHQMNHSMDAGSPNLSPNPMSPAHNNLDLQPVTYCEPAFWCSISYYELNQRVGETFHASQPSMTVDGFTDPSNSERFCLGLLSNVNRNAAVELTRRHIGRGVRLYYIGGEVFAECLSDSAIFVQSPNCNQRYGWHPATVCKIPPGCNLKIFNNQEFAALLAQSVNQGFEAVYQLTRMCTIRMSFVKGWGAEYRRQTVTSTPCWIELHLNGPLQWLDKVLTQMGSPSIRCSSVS
MRP reversal – reversal of MRP1-mediated doxorubicin resistance, primary screen, H69AR cells, doxorubicin co-treatment; H69AR cells + 2 uM doxorubicin, CellTiter-Glo, 72 h; differential viability (reversal), % at 10 µM; hit rate 0.04% among 85,000; AID 602, 2007;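 active = viability drop by adding the cancer drug above about 55%, with treated viability meeting a 40% cutoff, limit read from the data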;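 note: viability without doxorubicin minus viability with 2 µM doxorubicin for each compound; larger differential means the compound sensitizes cells more to doxorubicin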
MRP1 act – H69AR viability gain despite doxorubicin, primary screen, MRP-1 activator project, H69AR cells, CellTiter-Glo | AID 799, 2007 | viability increase, % at 10 µM | hit rate 0.61% among 140,000 | viability rescue;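 active = viability gain under doxorubicin at or above a set limit, the compound median plus 3 SD, cut at about 4.7% in these data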;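 note: MRP-1 overexpressing cells given doxorubicin 25 µM after compound pretreatment; 18-22 h compound pretreatment then 72 h with doxorubicin before readout; 0% = doxorubicin-only wells and 100% = vehicle-treated cells without doxorubicin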
* marks the source's active call; other numbers are inactive results. Compounds with a hit are over-represented: about 0.83% of the library has one in this group of screens.

Results for N#Cc1nc(COc2ccc(Br)cc2)oc1N1CCCC1 ?
Calb biofilm kill: 5.6; Smad3 inh: 6.8; MRP reversal: -7.4; MRP1 act: 7.3*

What do the screens show for `Cc1cc(/C=N/Nc2ccc([N+](=O)[O-])cn2)c(C)n1-c1ccccc1`?
Calb biofilm kill: 25.3*; Smad3 inh: -2.6; MRP reversal: 12.8; MRP1 act: -1.6

Results for O=C(O)c1ccc(-n2nnnc2SCc2ccccc2)cc1 ?
Calb biofilm kill: 0.5; Smad3 inh: -2.1; MRP reversal: 82.6*; MRP1 act: -3.6

What do the screens show for `O=C(NCCC1=CCCCC1)C(=O)NCc1ccccc1`?
MRP1 act: -3.0

How did O=c1oc2ccccc2n1Cc1ccccc1Cl do in these assays?
Calb biofilm kill: 20.8*; Smad3 inh: -17.8; MRP reversal: 32.4

How did O=C(O)C[C@H](Nc1ccccc1)C(=O)O do in these assays?
Smad3 inh: 0.5

Results for Cc1ccc(CCCC(=O)O)cc1C ?
Smad3 inh: -6.8

Results for COc1ccc(NS(=O)(=O)c2cc(NC(=O)CNC(=O)c3cccc(OC)c3)ccc2C)cc1 ?
MRP1 act: 0.2

Results for N#Cc1nc(COc2ccc(Br)cc2)oc1N1CCCCCC1 ?
Calb biofilm kill: 0.5; Smad3 inh: -4.9; MRP reversal: 8.4; MRP1 act: 6.5*

How did CC(C)(C)C1CCC2(CC1)CCN(CCCN1CCOCC1)CC2 do in these assays?
Smad3 inh: 2.8

What do the screens show for `O=C1C(Cl)=C(Sc2nnc3c4ccccc4c4ccccc4c3n2)C(=O)c2ccccc21`?
Smad3 inh: 5.0

Results for CC(C)CCC1CC(CSC(=N)N)OC1=O (stereo not drawn) ?
Calb biofilm kill: 3.1; Smad3 inh: -2.1; MRP reversal: -6.5; MRP1 act: 5.1*

What do the screens show for `O=C(NC(=S)Nc1ccccn1)c1cc(-c2ccccc2)nc2ccccc12`?
MRP1 act: 7.5*

How did CCc1nnc(NC(=O)[C@@H]2CCCN2S(=O)(=O)c2ccc3c(c2)OCCO3)s1 do in these assays?
Calb biofilm kill: 3.7; Smad3 inh: 0.2; MRP reversal: 12.8; MRP1 act: 4.0

What do the screens show for `O=C(Cc1ccc(-n2c(=O)[nH]c3ccsc3c2=O)cc1)N1CCN(c2ccc(Cl)cc2)CC1`?
MRP1 act: 5.0*

How did Cc1nc(NC(=S)NC(=O)c2cccs2)sc1C(=O)N(C)C do in these assays?
MRP1 act: 7.2*

Results for O=C(CSc1nc2ccccc2c2ccccc12)c1ccccc1 ?
Smad3 inh: -5.8

How did NCCSS(=O)(=O)CCN do in these assays?
Smad3 inh: 61.9*

Results for COc1cc2c(cc1OC)C(CCN)=NCC2 ?
Smad3 inh: 21.5

What do the screens show for `FC(F)(F)c1cccc(CNc2ncccc2-c2nc3cc(Cl)ccc3o2)c1`?
MRP1 act: 5.2*

Results for C/C(N[O-])=C(\C)[N+]([O-])=[Fe].CC(=N\[O-])/C(C)=N/[O-].[NH2-].c1c[nH+]c[n-]1 ?
Smad3 inh: 72.2*

Results for O=C(Nc1ccon1)c1cc2c(s1)CCCC2 ?
Calb biofilm kill: -1.7; Smad3 inh: -7.1; MRP reversal: 1.9; MRP1 act: 4.8*

Results for COc1ccc(-c2nnc(SC(C)C(=O)Nc3cccc(Cl)c3)o2)cc1 (stereo not drawn) ?
Calb biofilm kill: -2.8; Smad3 inh: -3.1; MRP reversal: -1.5; MRP1 act: 5.8*

How did Cc1[nH]c2ccccc2c1C(=O)C(=O)NCCC1=CCCCC1 do in these assays?
MRP1 act: 12.0*

What do the screens show for `CCOC(=O)C(Oc1ccc2c(-c3ccc(OC)cc3)cc(=O)oc2c1C)c1ccccc1` (stereo not drawn)?
MRP1 act: 0.3

Results for NC1=N[C@@H](c2ccc(Cl)cc2)N(c2ccc(S(N)(=O)=O)cc2)C(N)=N1 ?
Smad3 inh: 5.5

Results for O=C(O)CCN1C(=O)C2C3C=CC(C3)C2C1=O (stereo not drawn) ?
Calb biofilm kill: 0.2; Smad3 inh: 0.0; MRP reversal: 6.3; MRP1 act: -0.3

What do the screens show for `NCCCS(=O)(=O)O`?
Calb biofilm kill: 6.9; Smad3 inh: -8.2; MRP reversal: 6.0; MRP1 act: 0.3

What do the screens show for `O=S(=O)(O)c1ccc(-c2nnc(-c3ccccn3)nc2-c2ccc(S(=O)(=O)O)o2)o1`?
Smad3 inh: 1.4

What do the screens show for `Fc1ccc(N2CCN(c3ncnc4c3nnn4Cc3ccccc3Cl)CC2)cc1`?
Calb biofilm kill: -0.3; Smad3 inh: -4.9; MRP reversal: -1.4; MRP1 act: 5.0*

What do the screens show for `O=C1NC(=Nc2ccc(Cl)cc2)SC1Cc1cc(Cl)ccc1Cl` (stereo not drawn)?
MRP1 act: 6.9*

Results for FC(F)(F)c1ccc(N2CCN(c3ncnc4c3nnn4Cc3ccccc3Cl)CC2)cc1 ?
Calb biofilm kill: 14.6; Smad3 inh: -17.1; MRP reversal: -3.6; MRP1 act: -1.5

What do the screens show for `Cc1ccc(NC(=O)CNC(=O)c2cccs2)cc1S(=O)(=O)Nc1ccc(Cl)cc1`?
MRP1 act: 7.0*

Results for Cc1cc(C)n(CCc2nc(-c3ccc(-c4ccccc4)cc3)cs2)n1 ?
MRP1 act: 7.3*

Results for CCOC(=O)C(Oc1ccc2c(-c3ccccc3)cc(=O)oc2c1C)c1ccccc1 (stereo not drawn) ?
MRP1 act: 4.7*

Results for O=C(O)CCN1C(=O)C2CCCCC2C1=O (stereo not drawn) ?
Calb biofilm kill: 37.0*; Smad3 inh: -5.7; MRP reversal: -2.7; MRP1 act: -1.2

How did Clc1ccccc1Cn1nnc2c(NCC3CC3)ncnc21 do in these assays?
Calb biofilm kill: 0.8; Smad3 inh: 6.9; MRP reversal: 9.6; MRP1 act: -0.4

Results for COc1ccc(N2CCN(c3oc(COc4ccc(Cl)cc4Cl)nc3C#N)CC2)cc1 ?
Calb biofilm kill: 7.7; Smad3 inh: 2.8; MRP reversal: 21.4; MRP1 act: 2.2

How did COC(=O)CC1SC(=O)NC1=O (stereo not drawn) do in these assays?
Calb biofilm kill: 4.5; Smad3 inh: -6.5; MRP reversal: 14.2; MRP1 act: 7.2*

Results for Cc1ccccc1-c1nc2cc(Cl)ccc2o1 ?
Calb biofilm kill: 6.8; Smad3 inh: 18.2; MRP reversal: 4.8; MRP1 act: -3.7

How did N#CC[N+]1(Cc2ccccn2)CCCC1 do in these assays?
Smad3 inh: 0.9

What do the screens show for `O=C1c2ccccc2[C@@H]([C@H]2c3ccccc3C(=O)c3cc(Br)ccc32)c2ccc(Br)cc21`?
Smad3 inh: -11.6

What do the screens show for `CCc1nnc(NC(=O)C2CCCN2S(=O)(=O)c2ccc(F)cc2)s1` (stereo not drawn)?
Calb biofilm kill: 10.0; Smad3 inh: 0.0; MRP reversal: -15.4; MRP1 act: 5.8*

How did COc1ccc(-c2nnc(SC(C)C(=O)NNC(=O)c3ccc(C)cc3)o2)cc1 (stereo not drawn) do in these assays?
MRP1 act: 4.4

How did Clc1ccccc1Cn1nnc2c(Nc3ccccc3)ncnc21 do in these assays?
Calb biofilm kill: -2.0; Smad3 inh: 1.6; MRP1 act: 4.7*

How did COC(=O)CC1SC(=O)NC1=Nc1ccc(O)cc1 (stereo not drawn) do in these assays?
Calb biofilm kill: 6.2; Smad3 inh: 7.9; MRP reversal: -2.6; MRP1 act: -1.9
